ATXN2 expr inh: ATXN2 expression inhibition | Potency, µM (highest dose often 57 µM), for inactives: at the top dose activity change, negative = inhibition, most hits filed as inhibitors | 360,000 compounds, 0.72% hits | HEK-293 ATXN2-luciferase reporter, luminescence, 24 h; further: potency means the concentration at half of the fitted maximal effect; on the % scale 0 is the no-effect control and ±100 the full control effect; nearly all actives have a fitted effect of over 55% in size
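qHTS (up to 57 uM final) was run with 24 h compound exposure of reporter cells at 37 °C. Each well was multiplexed: SteadyGlo luminescence measured ATXN2-luciferase expression after a fluorogenic Gly-Phe-AFC viability readout (25 uM final).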
PINK1 modulator: PINK1 expression modulation; 410,000 compounds, 0.2% hits; PINK1 immunofluorescence, high-content cytometry, 24 h; Potency, µM (titrated, usually from 76.6 µM), for the others: at the highest dose activation (PINK1 increase), most hits filed as activators; active means well fitted activation curve with a large enough effect; inconclusive means small, poorly fitted or top-dose-only effect; cell line not stated here; further: potency means the concentration at half of the fitted maximal effect; % of control where 0% means no effect; nearly all actives have a fitted effect of over 65% in size
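Decision-based qHTS: stable cells, 24 h exposure to five compound concentrations, CCCP as control. Fixed cells stained for PINK1 plus nuclear, mitochondrial and cell markers, cytometer read.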
IL-1B inflam inh: blocks inflammasome-driven IL-1 beta release | THP-1 LPS/ATP IL-1B secretion, AlphaLISA, 16 h; active compounds read low | 360,000 compounds, 4.7% hits | activity change, % at 57.5 µM; in the data active means activity change below about -50%; inconclusive means mostly about -30% to -49%; further: on the % scale 0 is the no-effect control and ±100 the full control effect
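Secreted IL-1B measured by AlphaLISA bead assay after 16 h compound exposure of THP-1 cells; compounds (final up to 57.5 uM) added 1 h before LPS (250 ng/mL) and ATP (1.25 mM) stimulation; lower signal means less secretion.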
MCF10A rerep: inducers of DNA re-replication in MCF 10A breast cells; 350,000 compounds, 2.9% hits; AID 624296; Potency, µM (doses to about 46.1 µM), inactives show at the highest dose activity, positive = re-replication, most hits filed as activators; MCF 10A DNA re-replication, Hoechst nuclear intensity, 48 h; further: potency means the concentration at half of the fitted maximal effect; % of control where 0% means no effect; nearly all actives have a fitted effect of over 50% in size
SW480 rerep: inducers of DNA re-replication in SW480 colon cancer cells | SW480 DNA re-replication, Hoechst DNA content imaging, 48 h | Potency, µM (titrated, usually from 46.1 µM), inactives show top-dose re-replication activation, usual class: activators | 340,000 compounds, 1.8% hits; further: potency means the concentration at half of the fitted maximal effect; % of control where 0% means no effect; nearly all actives have a fitted effect of over 55% in size
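250 cells/well; 23 nL cpd via pin tool; 48 hr, 37 C, 5% CO2; Hoechst 40 min; imager read of total nuclear intensity, ex 405/em 500-530 nm.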
ATXN viability: viability counter-screen for ATXN expression inhibitors; AID 651635; Potency, µM (highest dose often 56.7 µM), actives largely listed as cytotoxic; S2 cells (HEK-293 line with an ATXN2-luciferase reporter) viability, CellTiter-Fluor protease fluorescence, 24 h; 400,000 compounds, 0.49% hits; further: potency means the concentration at half of the fitted maximal effect; nearly all actives have a fitted effect of over 40% in size
Starred values were filed as active, the others as inactive; i = inactive; u = inconclusive; x = not tested or not shown; ! = a repeat was not active; [ ] = another dose, or the depositor's remark. Shown are actives, neighbours in structure and some others; about 7.1% of the full set was active somewhere. Unless noted, the call rests on the fitted dose curve; in most records, active means well fitted curve in the direction sought with a large enough effect; inconclusive means small, poorly fitted or top-dose-only effect, or another doubt; inactive means no such curve, though single readings can be large; an effect the other way counts as inactive or inconclusive.

SMILES | ATXN2 expr inh | PINK1 modulator | IL-1B inflam inh | MCF10A rerep | SW480 rerep | ATXN viability
N#CCSc1nnc(N)s1 | -9% | 1% | 12 | -19% | -6% | i
Cc1ccc(C(C)C)c(OCC(=O)Nc2cc(-c3nc4ccccc4[nH]3)ccc2C)c1 | x | 4% | x | x | x | x
C#C[C@]1(O)CC[C@H]2[C@@H]3CCC4=CCCC[C@@H]4[C@H]3C(=C)C[C@@]21CC | x | x | x | 13µM* | 3% | x
CC12CCC(=O)CC1CCC1C2CCC2(C)C1CCC2(O)C(=O)CO (centres undefined) | -10% | 2% | -3 | 0% | 5% | i
Nc1[nH]n(-c2ccccc2)c(=O)c1N=Nc1ccc2c(c1)OCO2 | x | 4% | -10 | 26% | 2% | u
CC1(C(=O)O)CCC2(C)CCC3(C)C(=CC(=O)C4C5(C)CCC(O)C(C)(C)C5CCC43C)C2C1 (centres undefined) | x | x | x | 27µM* | 3% | x
Cc1cc(NC(=O)c2sccc2C)n(-c2nc3ccccc3[nH]2)n1 | u | 10% | -82* | u | 11% | u
COc1ccc2nc(NC(=O)C3CCCN(S(=O)(=O)c4cccs4)C3)sc2c1 (centres undefined) | -11% | 1% | -59* | -1% | 9% | i
O=C(c1cc(-c2ccccc2)on1)N1CCOc2ccc(CN3CCOCC3)cc2C1 | x | -1% | x | x | x | u
COc1ccc(OC)c(S(=O)(=O)N2CCC(n3c(C)nc4cccnc43)CC2)c1 | -10% | 1% | x | x | x | i
COc1cccc(S(=O)(=O)NCc2ccc(C(=O)N3CCN(Cc4ccccc4)CC3)cc2)c1 | -19% | 0% | -67* | 0% | -12% | i
O=C(O)c1ccc(Cl)c(NC(=S)NC(=O)c2cccc(COc3ccccc3)c2)c1 | -21% | 4% | 19 | 8.2µM* | 2% | i
O=C(NCCCN1CCCCC1)c1ccc2c(c1)NC(=O)c1ccccc1S2 | x | 1% | -17 | 21% | -6% | u
CC(C)(C)Cn1c(N)nc2ccc(-c3[nH]c(C(C)(C)C)nc3-c3ccc(F)cc3)nc21 | 27µM* | x | x | x | x | x
Cc1ccc(-c2ccc(/C=C3\SC(N4CCOCC4)=NC3=O)o2)cc1 | -16% | 0% | -95* | 23µM* | 18µM* | x
CN1/C(=C/c2cccc[n+]2CCO)Sc2ccccc21 | -10% | 0% | -1 | 18% | 3% | i
CN(C)CCN[C@H]1CCC2C3CC=C4C[C@@H](O)CC[C@]4(C)C3CC[C@@]21C (some centres undefined) | -13% | 0% | 5 | 21µM* | u | i
Cn1cccc1-c1nc2ccc(NC(=O)c3ccccc3)cc2[nH]1 | 21% | 3% | 0 | 1% | -1% | i
Nc1nc(CN2CCN(Cc3ccccc3)CC2)nc(Nc2ccc3c(c2)OCCO3)n1 | 34% | -2% | 12 | -2% | -3% | i
COc1ccc(NC(=O)C(=O)c2cc(C)n(-c3ccc(C)cc3)c2C)cc1Cl | -23% | 0% | x | x | x | i
Cc1ccc(N2CC(NC(=O)c3ccc(S(=O)(=O)N4CCCC4)cc3)CC2=O)cc1 (centres undefined) | x | 2% | x | x | x | x
Cc1ccc(C(=O)Sc2cccccc2=O)cc1 | u | -2% | -97* | 2.1µM* | u | x
CCCNC(=O)c1cc(-c2ccco2)on1 | -32% | 3%[38.3 µM] | -57* | -2% | 13% | i
C#CCN(C)Cc1ccccc1 | 0% | 0% | -18 | u | u | i
CCSc1n[nH]c2nc3c(c(=O)n12)C1(CCCCC1)Cc1ccccc1-3 | x | 5% | 24 | 5.2µM* | -3% | i
SMILES | ATXN2 expr inh | PINK1 modulator | IL-1B inflam inh | MCF10A rerep | SW480 rerep | ATXN viability
Cc1ccccc1CN1C(=O)c2ccccc2S(=O)c2ccc(C(=O)NCc3ccco3)cc21 (centres undefined) | 3% | 2% | x | x | x | i
CN(C)c1ccc(/C=C/c2ccc3c4ccccc4ccc3[n+]2-c2ccccc2)cc1 | 1.1µM* | 8.9µM*! | -111* | u | 1% | x
COc1ccc(CC(=O)Nc2oc(-c3ccccc3)c(-c3ccccc3)c2C#N)cc1OC | -12% | 8% | -7 | 14% | -4% | i
COc1ccc(CCNC(=O)c2cn(C)c3ccc(S(=O)(=O)N(C)C)cc3c2=O)cc1OC | -8% | 1% | x | x | x | i
C[N+](C)(C)CCC(=O)N1C/C(=C/c2ccccc2)C(=O)/C(=C\c2ccccc2)C1 | 8.4µM* | -5% | -98* | u | 0.73µM* | x
COc1ccc(/C=C/C(=O)c2c(O)cc(C)oc2=O)c(OC)c1 | 95% | -1% | -18 | u | u | i
O=C(CCSc1ccccc1)Nc1ncccn1 | 14% | 4%[38.3 µM] | 18 | 21µM* | 23% | i
COc1ccc(-c2cc(C(=O)Nc3c(C)nn(Cc4ccc(Cl)cc4)c3C)no2)cc1 | -28% | 18%[38.3 µM] | 38 | 16µM* | u | u
Nc1[nH]n(-c2ccccc2)c(=O)c1N=Nc1ccc2c(c1)OCCO2 | 79% | 5% | -73* | 1% | -12% | u
O=C(Nc1ccc(N2CCCC2)cc1)c1ccc(Br)o1 | 48% | -3%[38.3 µM] | -12 | -1% | -1% | i
O=C(Nc1ccccc1-c1ccccc1)c1ccccc1Br | -16% | 0% | 16 | 11% | 2% | i
O=C(Nc1cccc(Cl)c1)Nc1nccs1 | x | x | 27 | 9% | 1% | x
N#Cc1c(-c2ccccc2)nc(SCC(=O)N2c3ccccc3Sc3ccccc32)[nH]c1=O | -24% | 5% | -20 | 21µM* | 9% | i
NC(Cc1ccc(F)cc1)c1csc(Nc2nccc(C(F)(F)F)n2)n1 (centres undefined) | -20% | -1% | -59* | x | x | x
CC(=O)N1CCOc2ccc(S(=O)(=O)NC[C@H]3O[C@@H](n4ccc(=O)[nH]c4=O)[C@H](O)[C@@H]3O)cc21 | -6% | 1% | 32 | -1% | 3% | i
Cc1ccc2c(c1)nnn2C1CCN(C(=O)c2ccccc2F)CC1 | x | 0% | -10 | 3% | -4% | i
O=C(CSc1nnc(CNC(=O)c2ccco2)o1)c1ccc(Cl)cc1 | -5% | -1% | -106* | -34% | u | i
CCN1CCN(c2cc(C)c3cc(NC(=S)N4CCN(c5ccccc5F)CC4)ccc3n2)CC1 | -16% | 0% | -9 | 13% | 15% | u
CCCCOc1ccc(N(CC(=O)NC2CCCCC2)C(=O)c2snc(C(N)=O)c2N)cc1 | -15% | 6% | 16 | u | 14% | i
Cc1ccc(C(=O)Nc2cccc3ccccc23)o1 | 16% | 2% | -5 | u | 5.2µM* | i
CSc1nc(N(C)NC(=O)c2ccccc2)c2ccccc2n1 | -19% | 6% | 41 | 1.6µM* | u | u
